{
  "source": "PubChem BioAssay (NCATS)",
  "note": "Records with an inconclusive call do not appear. Entries that show only a call come without a potency. Activity calls are given as the source filed them. Unless noted, the call rests on the fitted dose curve.",
  "data": [
    {"target": "Alpha-galactosidase (Coffea arabica) (UniProt Q42656)", "sequence (Q42656 whole entry, looked up)": "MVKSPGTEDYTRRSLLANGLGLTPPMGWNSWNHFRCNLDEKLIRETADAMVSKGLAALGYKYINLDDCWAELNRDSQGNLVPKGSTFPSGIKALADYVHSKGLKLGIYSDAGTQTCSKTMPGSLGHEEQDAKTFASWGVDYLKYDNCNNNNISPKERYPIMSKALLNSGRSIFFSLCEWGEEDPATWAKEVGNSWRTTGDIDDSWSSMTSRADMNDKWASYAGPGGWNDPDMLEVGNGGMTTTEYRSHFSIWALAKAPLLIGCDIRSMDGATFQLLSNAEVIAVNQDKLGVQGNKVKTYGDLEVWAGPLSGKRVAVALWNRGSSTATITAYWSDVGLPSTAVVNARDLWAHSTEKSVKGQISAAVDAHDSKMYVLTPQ", "experiment": "Counterscreen for Glucocerebrosidase Inhibitors: qHTS Assay for Coffee Bean alpha-Galactosidase at pH 4.5 (AID 957; active means well fitted curve in the direction sought with a large enough effect; an effect the other way counts as inactive or inconclusive)", "conditions": "purified coffee bean alpha-galactosidase, fluorogenic substrate; series mostly up to 76.9 µM", "in_short": "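Coffee bean alpha-galactosidase 2 nM, substrate 4-MU-alpha-Gal 80 uM, pH 4.5 citrate/Tween-20, 20 min RT. Cpd titration 0.7 nM–77 uM. Stop pH 10, fluorescence 365/440 nm; Hill-equation AC50.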", "values": [
      {"molecule": "CCCCOC(=O)NS(=O)(=O)c1sc(CC(C)C)cc1-c1ccc(Cn2c(CC)nc3c(C)cc(C)nc32)cc1", "outcome": "inactive"},
      {"molecule": "C1CCC(N=C(NC23CC4CC(CC(C4)C2)C3)N2CCOCC2)CC1", "outcome": "inactive"},
      {"molecule": "Nc1ncnc2c1c(-c1ccc(Oc3ccccc3)cc1)cn2C1CCCC1", "outcome": "inactive"}
    ]},
    {"target": "Alpha-galactosidase (Coffea arabica) (UniProt Q42656)", "experiment": "Counterscreen for Glucocerebrosidase Inhibitors: qHTS Assay for Coffee Bean alpha-Galactosidase at pH 5.9 (AID 998; active means well fitted curve in the direction sought with a large enough effect; an effect the other way counts as inactive or inconclusive)", "conditions": "coffee bean alpha-galactosidase enzyme assay; series mostly up to 76.9 µM", "in_short": "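Compounds were titrated from 0.7 nM to 77 uM against green coffee bean alpha-galactosidase (2 nM) using 80 uM fluorogenic 4-methylumbelliferyl substrate. After 20 min at room temperature, reactions were stopped at pH 10 and read by fluorescence.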", "values": [
      {"molecule": "CCCCOC(=O)NS(=O)(=O)c1sc(CC(C)C)cc1-c1ccc(Cn2c(CC)nc3c(C)cc(C)nc32)cc1", "outcome": "inactive"},
      {"molecule": "C1CCC(N=C(NC23CC4CC(CC(C4)C2)C3)N2CCOCC2)CC1", "outcome": "inactive"},
      {"molecule": "Nc1ncnc2c1c(-c1ccc(Oc3ccccc3)cc1)cn2C1CCCC1", "outcome": "inactive"}
    ]},
    {"test_system": "not listed separately", "experiment": "Validation screen for inhibitors of Lassa infection (AID 463096)", "conditions": "Lassa virus infection, cell-based; series mostly up to 46.1 µM", "values": [
      {"molecule": "CC(=O)SC1CC2=CC(=O)CC[C@]2(C)C2CC[C@@]3(C)[C@@H](CC[C@@]34CCC(=O)O4)C12", "note": "(stereo partly specified)", "Potency": "inactive"},
      {"molecule": "NC(=S)c1ccc[n+]([C@@H]2O[C@@H](COP(=O)([O-])OP(=O)(O)OC[C@H]3O[C@@H](n4cnc5c(N)ncnc54)[C@H](OP(=O)(O)O)[C@H]3O)C(O)C2O)c1", "note": "(stereo partly specified)", "Potency": "inactive"},
      {"molecule": "C/C=C1\\C(=O)CC2C3CCC4=CC(=O)CC[C@]4(C)C3CC[C@]12C", "note": "(stereo partly specified)", "Potency": "inactive"},
      {"molecule": "N#CC(Cc1ccc(O)c(O)c1)C(=O)N1CCc2ccccc21", "note": "(stereo unspecified)", "Potency": "inactive"},
      {"molecule": "CCCCOC(=O)NS(=O)(=O)c1sc(CC(C)C)cc1-c1ccc(Cn2c(CC)nc3c(C)cc(C)nc32)cc1", "Potency": "inactive"},
      {"molecule": "CN(C)CCCO[C@H]1C([C@H](O)CO)O[C@@H]2OC(C)(C)O[C@@H]21", "note": "(stereo partly specified)", "Potency": "inactive"},
      {"molecule": "C1CCC(N=C(NC23CC4CC(CC(C4)C2)C3)N2CCOCC2)CC1", "Potency": "inactive"},
      {"molecule": "C[C@H]1c2cccc(O)c2C(O)=C2C(=O)[C@]3(O)C(O)=C(C(N)=O)C(=O)C(N(C)C)[C@@H]3[C@@H](O)C21", "note": "(stereo partly specified)", "Potency": "inactive"},
      {"molecule": "CC(=O)[C@@]1(O)CC[C@H]2C3CCC4=CC(=O)CC[C@]4(C)C3CC[C@@]21C", "note": "(stereo partly specified)", "Potency": "inactive"},
      {"molecule": "Nc1ncnc2c1nc(Br)n2C1O[C@H]2COP(=O)(O)O[C@@H]2C1O", "note": "(stereo partly specified)", "Potency": "inactive"},
      {"molecule": "O=C(NCCNCC(O)COc1ccc(O)cc1)N1CCOCC1", "note": "(stereo unspecified)", "Potency": "inactive"},
      {"molecule": "C[C@]12C[C@H](O)C3[C@@H](CCC4=CC(=O)CC[C@@]43C)[C@@H]1CC[C@@H]2C(=O)CO", "note": "(stereo partly specified)", "Potency": "inactive"},
      {"molecule": "C[C@@H](Oc1ccc(Oc2cnc3ccc(Cl)cc3n2)cc1)C(=O)O", "Potency": "inactive"},
      {"molecule": "Nc1ncnc2c1ncn2[C@@H]1O[C@H](C(=O)NC2CC2)[C@H](O)[C@H]1O", "Potency": "inactive"},
      {"molecule": "Nc1nc2c(nc(Br)n2C2O[C@H]3COP(=O)(O)O[C@@H]3C2O)c(=O)[nH]1", "note": "(stereo partly specified)", "Potency": "inactive"},
      {"molecule": "CN(C)C1C(=O)C(C(N)=O)=C(O)[C@@]2(O)C(=O)C3=C(O)c4c(O)ccc(Cl)c4[C@@H](O)C3C[C@@H]12", "note": "(stereo partly specified)", "Potency": "inactive"},
      {"molecule": "NCC1OC(O[C@@H]2[C@H](O)[C@@H](OC3C(O)C(N)CC(N)C3OC3OC(CO)C(O)C(O)C3N)O[C@@H]2CO)C(N)C(O)C1O", "note": "(stereo partly specified)", "Potency": "inactive"},
      {"molecule": "[N-]=[N+]=Nc1ccc(C(=O)CSC[C@H](NC(=O)CC[C@H](N)C(=O)O)C(=O)NCC(=O)O)cc1", "Potency": "inactive"},
      {"molecule": "CN1CCc2c(cc(O)c(O)c2Cl)C(c2cccc(Cl)c2)C1", "note": "(stereo unspecified)", "Potency": "inactive"},
      {"molecule": "COc1c2c(nc3ccccc13)OC(C(C)(O)CO)C2", "note": "(stereo unspecified)", "Potency": "inactive"},
      {"molecule": "OC[C@H]1O[C@@H](n2cnc3c(NC4CCCC4)ncnc32)[C@H](O)[C@H]1O", "Potency": "inactive"},
      {"molecule": "Nc1ncnc2c1c(-c1ccc(Oc3ccccc3)cc1)cn2C1CCCC1", "Potency": "inactive"},
      {"molecule": "CCCCCCCCCCCCC/C=C/[C@@H](O)[C@@H](N)CO", "Potency": "inactive"},
      {"molecule": "CC#C[C@]1(O)CC[C@H]2C3CCC4=CC(=O)CCC4=C3[C@@H](c3ccc(N(C)C)cc3)C[C@@]21C", "note": "(stereo partly specified)", "Potency": "inactive"},
      {"molecule": "COc1cc(=O)n(C)c2c(OCC(O)C(C)(C)O)cccc12", "note": "(stereo unspecified)", "Potency": "inactive"},
      {"molecule": "O=C(O)CC[C@H](NC(=O)c1ccccc1C(=O)O)C(=O)O", "Potency": "inactive"},
      {"molecule": "NC(=S)NCCCC(N)C(=O)O", "note": "(stereo unspecified)", "Potency": "inactive"},
      {"molecule": "COc1ccc(CCNC[C@@H](O)c2ccc(O)cc2)cc1OC", "Potency": "inactive"},
      {"molecule": "Nc1ncnc2c1ncn2[C@@H]1O[C@H](COP(=O)(O)OP(=O)(O)OP(=O)(O)OP(=O)(O)OC[C@@H]2O[C@H](n3cnc4c(N)ncnc43)[C@@H](O)[C@@H]2O)[C@H](O)[C@H]1O", "Potency": "inactive"},
      {"molecule": "CC(C)C1NC(=O)[C@H](CCCCN)NC(=O)[C@@H](Cc2c[nH]c3ccccc23)NC(=O)[C@H](Cc2ccc(O)cc2)NC(=O)[C@H](C)N(C)C(=O)[C@H](Cc2ccccc2)NC1=O", "note": "(stereo partly specified)", "Potency": "inactive"},
      {"molecule": "CC(C)(C)NCC(O)COc1nsnc1N1CCOCC1", "note": "(stereo unspecified)", "Potency": "inactive"},
      {"molecule": "C[C@]12CCC(=O)C=C1CC[C@@H]1C2[C@@H](O)C[C@@]2(C)[C@H]1CC[C@]2(O)C(=O)CO", "note": "(stereo partly specified)", "Potency": "inactive"},
      {"molecule": "O=[N+]([O-])c1ccc(CSc2ncnc3c2ncn3[C@@H]2O[C@H](CO)[C@H](O)[C@H]2O)cc1", "Potency": "inactive"},
      {"molecule": "CC(=O)O[C@]1(C(C)=O)CC[C@H]2C3C=C(Cl)C4=CC(=O)[C@@H]5C[C@H]5[C@]4(C)C3CC[C@@]21C", "note": "(stereo partly specified)", "Potency": "inactive"},
      {"molecule": "OC[C@H]1O[C@@H](n2cnc3c(N[C@H]4CC5CCC4C5)ncnc32)[C@H](O)[C@@H]1O", "note": "(stereo partly specified)", "Potency": "inactive"},
      {"molecule": "CCCCC#Cc1nc(N)c2ncn([C@@H]3O[C@H](C(=O)NCC)[C@@H](O)[C@H]3O)c2n1", "Potency": "inactive"},
      {"molecule": "Nc1ncnc2c1ncn2[C@@H]1O[C@H](CO)[C@H](O)[C@H]1O", "Potency": "inactive"},
      {"molecule": "CNC(=O)[C@H]1O[C@@H](n2cnc3c(NCc4ccc(N)cc4)ncnc32)[C@H](O)[C@H]1O", "Potency": "inactive"},
      {"molecule": "Nc1nc(Cl)nc2c1ncn2[C@@H]1O[C@H](CO)[C@H](O)[C@H]1O", "Potency": "inactive"},
      {"molecule": "CSc1nc(N)c2ncn([C@@H]3O[C@H](COP(=O)(O)OP(=O)(O)OP(=O)(O)O)[C@H](O)[C@H]3O)c2n1", "Potency": "inactive"}
    ]}
  ]
}
